This is a sample that favours compounds with a hit; in the whole collection about 22% have one here.
Cycloheximide cs: counter-screen hit for Shiga toxin inhibitors, cycloheximide; AID 2314; hit rate 12% among 300,000; max response, %; cell reporter, cycloheximide protein synthesis inhibition counterscreen; in the data active = max response mostly above about 13%, no sharp cut-off; inactive = mostly below about 14%; also: read at 38.3 µM for the half of the compounds with a filed dose; 0% is about no effect
Pf growth 96h: P. falciparum growth inhibition at 96 hour, primary screen for plastid delayed-death inhibitors; P. falciparum luciferase reporter growth, 96 h; Potency, µM (doses to about 28.7 µM), for inactives: top-dose activity change, negative = inhibition, hits mostly inhibitors; hit rate 6.9% among 320,000; AID 504834; also: potency is read from the fitted curve at half-maximal effect; % is scaled to controls: 0 for no effect and ±100 for the full control effect
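Plates of compound plus infected erythrocytes (2% hematocrit, 0.05% parasitemia final) incubate 96 hours, 37 C, 5% CO2. Detection reagent added; reduced luminescence from the parasites' luciferase reporter flags inhibition.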
Pf growth 48h: inhibits P. falciparum growth in the first generation, 48 h. P. falciparum luciferase growth in erythrocytes, 48 h. Potency, µM (series often up to 28.7 µM), for inactives: at the highest dose activity change, negative = inhibition, most hits filed as inhibitors. hit rate 5.9% among 310,000. AID 504832; also: potency is read from the fitted curve at half-maximal effect; % is scaled to controls: 0 for no effect and ±100 for the full control effect
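Read-out is firefly luciferase luminescence from an integrated reporter in P. falciparum, so falling signal marks reduced parasite growth. Infected erythrocytes were at 2% hematocrit and 0.1% parasitemia (final) in Albumax-supplemented RPMI 1640.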
Shiga toxin inh: blocks Shiga toxin action in Vero cells | Vero cells, Shiga toxin protein synthesis inhibition reporter | inhibition, % at 38.7 µM | hit rate 9.2% among 290,000; in the data active = inhibition mostly above about 28%, no sharp cut-off; inactive = mostly below about 43%; also: 0% is about no effect
LmPK inhibitor: LmPK (Leishmania mexicana) enzyme inhibition; Q27686; Potency, µM (top dose mostly 57.5 µM), inactives show at the highest dose activity change, negative = inhibition, most hits filed as inhibitors; AID 1721; purified LmPK, Kinase-Glo ATP luminescence, 1 h; hit rate 0.37% among 290,000; also: potency is read from the fitted curve at half-maximal effect; % is scaled to controls: 0 for no effect and ±100 for the full control effect
Target sequence (Q27686 whole entry, looked up): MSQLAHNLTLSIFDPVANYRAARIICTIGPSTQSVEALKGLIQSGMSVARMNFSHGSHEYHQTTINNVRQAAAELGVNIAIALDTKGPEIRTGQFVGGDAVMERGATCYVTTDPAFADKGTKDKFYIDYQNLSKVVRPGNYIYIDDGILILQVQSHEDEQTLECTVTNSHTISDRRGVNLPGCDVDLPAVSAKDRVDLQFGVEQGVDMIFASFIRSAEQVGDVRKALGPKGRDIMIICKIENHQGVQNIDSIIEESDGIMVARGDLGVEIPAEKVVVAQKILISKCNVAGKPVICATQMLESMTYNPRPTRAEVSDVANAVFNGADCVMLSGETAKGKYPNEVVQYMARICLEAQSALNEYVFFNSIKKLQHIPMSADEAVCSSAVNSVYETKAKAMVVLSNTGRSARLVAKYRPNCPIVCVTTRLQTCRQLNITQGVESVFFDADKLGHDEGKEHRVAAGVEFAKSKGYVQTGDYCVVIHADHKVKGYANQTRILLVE
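0.1 nM LmPK, 0.5 mM PEP, 0.1 mM ADP; 50 mM imidazole pH 7.2, 7 mM MgCl2, 50 mM KCl; 1 h RT. Kinase-Glo luminescence readout, normalized to no-enzyme (full inhibition) and uninhibited wells.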
Active calls of the source: *; i = inactive; ? = inconclusive; . = no result given; + = active, no number; ! = not active in a repeat; [ ] = another dose, or the depositor's remark. Unless noted, calls follow the shape of the dose curve; as a rule, active = well fitted inhibition curve with a large enough effect; inconclusive = small, poorly fitted or top-dose-only effect, or another doubt; inactive = no such curve, though single readings can be large or run the other way.

SMILES	Cycloheximide cs	Pf growth 96h	Pf growth 48h	Shiga toxin inh	LmPK inhibitor
Cc1ccc(NC(=O)CN(C)S(=O)(=O)c2cccs2)cc1C	35*	.	38%	90*	9%
Cc1ccc(CNC(=O)CCC(=O)N2CC(C)Oc3ccccc32)cc1 (configuration not stated)	-1	64%	4%	2	0%
O=S(=O)(NCc1ccc(F)cc1)c1cccc(S(=O)(=O)N2CCOCC2)c1	-3	-21%	.	-4	0%
O=C(NCCNC(=O)c1ccco1)c1ccc(F)cc1	1	42%	14%	-4	-12%
COc1ccc(CN2CCN(CC(O)Cn3c4ccccc4c4ccccc43)CC2)cc1 (configuration not stated)	-2	?	3.3µM*	-2	4%
COc1ccccc1CNC(=O)C(=O)NCC(c1ccco1)N1CCOCC1 (configuration not stated)	1	?	29%	-13	1%
C/C(=N\NC(=O)c1ccccc1C)c1cccc([N+](=O)[O-])c1	10	-17%	.	10	-7%
COc1cccc(NCc2ccc([N+](=O)[O-])s2)c1	-1	0.33µM*	-27%	21	-4%
COC(=O)c1cc2ccccc2c(=O)s1	15*	6%	45%	9	-4%
O=C(CSc1nc(-c2ccco2)cc(C(F)(F)F)n1)Nc1ccccc1C(F)(F)F	6	7.4µM*	18%	10	-1%
Clc1ccccc1CSc1nc2ccncc2[nH]1	21*	?	.	66	-15%
CCOC(=O)c1c(S(=O)(=O)NCC(C)c2ccccc2)c(C)n(C)c1C (configuration not stated)	7	?	?	-11	0%
CC(=O)N/C(=C\c1ccccc1)C(=O)NC(C)C(=O)O (configuration not stated)	-1	-26%	-16%	-9	1%
COc1ccc2nc(SCC(C)=O)c(C#N)cc2c1	36*	440%	367%	116*	-5%
CCCn1cnc2c(sc3nc4c(cc32)CSC(C)(C)C4)c1=O	25*	67%	80%	37*	1%
CC(C)(C)n1nnnc1C(c1cccs1)N1CCCC2(CCCCC2)C1 (configuration not stated)	-4	?	5.2µM*	-2	0%
CCCCCCNC(=O)CCCCCNS(=O)(=O)c1ccc(OC)cc1	-6	-8%	?	-17	1%
O=C(Nc1cccc(-c2cscn2)c1)C1CCN(Cc2ccccn2)CC1	1	31%	-11%	25	-3%
Cc1cccc(C2c3[nH]c4ccccc4c3CCN2C(=O)c2noc3c2CCCC3)n1 (configuration not stated)	1	13µM*	?	12	3%
O=C(CC12CC3CC(CC(C3)C1)C2)NC(=S)N1CCCCC1	7	9.3µM*	-22%	4	0%
CC1Cc2cc(/C(O)=C3/C(=O)C(=O)N(CCCN4CCOCC4)C3c3ccc(C(C)C)cc3)ccc2O1 (configuration not stated)	8	?	?	-4	9%
CCCCCCC(=O)c1c(C)[nH]c(C(=O)OCC)c1C	30*	-15%	?	81*	-8%
NC(=O)CSc1nnc(-c2cccnc2)n1Cc1ccccc1	-1	-2%	-13%	-9	0%
COC(=O)c1ccc2c(=O)n(C3CCCCC3)c(SCC#N)nc2c1	14	-12%	-8%	71*	-4%
CCOC(=O)c1c(NC(=O)CSc2nnnn2C)sc(C(=O)N(C)C)c1C	5	13%	-15%	28	2%
SMILES	Cycloheximide cs	Pf growth 96h	Pf growth 48h	Shiga toxin inh	LmPK inhibitor
COCCNS(=O)(=O)c1cc(OC)ccc1OC	8	10%	9%[5.75 µM]	37	-5%
Cc1cc(CN(C)C(=O)c2cc(COc3ccc(F)cc3Cl)on2)n[nH]1	33*	14%	4%	117*	3%
CCOc1ccc(OCC)c(NS(=O)(=O)c2cn(C)cn2)c1	-7	?	10%	-5	0%
COc1ccc(C2CC(=O)Oc3c(C(CCN4CCOCC4)c4cc(OC)c(OC)c(OC)c4)c(OC)cc(OC)c32)cc1 (configuration not stated)	7	?	9.3µM*	-1	9%
COc1cccc(C(=O)COC(=O)c2cccs2)c1	38*	-13%	33%	76*	-13%
Cc1csc2ncc(C(=O)Nc3ccccc3F)c(=O)n12	24*	62%	91%	31	-8%
COc1cc(C(=O)Oc2c(CN3CCOCC3)cc(Cl)c3cccnc23)cc(OC)c1OC	8	?	.	-8	13%
CCN(C(=O)COC(=O)c1ccc2c(=O)n3c(nc2c1)CCC3)C1CCS(=O)(=O)C1 (configuration not stated)	-4	30%	8%	-3	5%
O=C(Nc1ccncc1)Nc1ccc(Cl)cc1	33*	28%	5.2µM*	42	5%
Cc1ccc(S(=O)(=O)N(C)CC(=O)OCC(=O)NC(=O)Nc2ccc3c(c2)OCCO3)cc1	55*	0%	33%	68*	0%
COc1ccc(C(=O)N/N=C/c2ccc(OC)c(CN3CCCc4ccccc43)c2)cc1	9.4*	18%	1.2µM*	1	4%
C/C(=N/O)c1ccc(Oc2cnccn2)cc1	10	0%	43%	32	3%
COc1ccc(-c2ccc(CCC(=O)O)n2CC(=O)Nc2ccccc2C)cc1	-2	?	15%[0.00184 µM]	18	-1%
CCOC(=O)c1cccc(Nc2ncnc3ccccc23)c1	25*	-42%	?	32*	-4%
O=C1CSC(=Nc2ccc(O)cc2)N1c1ccc(O)cc1	-3	10µM*	?	-10	-1%
Cc1noc(C)c1COc1cccc(C(=O)OCCOc2ccc(F)cc2)c1	26*	13µM*	?	52*	1%
CC(C)Cn1c(SCC(=O)N(C)c2c(N)n(Cc3ccccc3)c(=O)[nH]c2=O)nc2ccccc21	.	4%	-3%	.	.
Cc1ccc(C2CC(=O)C=C(NCc3ccccc3)C2)cc1 (configuration not stated)	-4	11%	3%	18	3%
N#Cc1cnc(SCCc2ccccc2)nc1N	24*	19%	72%	39*	-9%
O=C(CN1CCCCC1)Nc1cccc(Br)c1	15*	?	17%	20	0%
COc1ccc(NC(=O)CN2C(=O)COc3ccc(S(=O)(=O)N4CCCCCC4)cc32)cc1	-2	10µM*	5%	26	0%
CN(CC(=O)Nc1ccccc1Cl)CC(=O)c1c(N)n(Cc2ccccc2)c(=O)n(C)c1=O	.	?	-12%	.	.
O=C(N=C1SC2CS(=O)(=O)CC2N1Cc1ccccc1Cl)C1CC1 (configuration not stated)	-2	12%	-5%	-11	-1%
COc1ccc(C2(CNC(=O)c3cccc([N+](=O)[O-])c3)CCCCC2)cc1OC	-1	5.9µM*	?	-13	-2%
C=CCSc1nnc2c(n1)OC(c1ccco1)Nc1ccccc1-2 (configuration not stated)	40*	0%	20%	+	-3%
SMILES	Cycloheximide cs	Pf growth 96h	Pf growth 48h	Shiga toxin inh	LmPK inhibitor
COc1ccc(-c2nnc3n2CCCCC3)cc1OC	-6	23%	24%	-4	-3%
Cc1ccccc1-n1ncc2c([N+](=O)[O-])cc([N+](=O)[O-])cc21	-5	?	9.3µM*	2	-1%
CCOC(=O)C1(C)NC(c2ccc(OC)c(OC)c2)C2C(=O)N(CC)C(=O)C21 (configuration not stated)	-3	-10%	17%	-3	0%
CCOC(=O)C1(Cc2cccc(F)c2)CCN(C(=O)c2ccoc2C)CC1	12*	-25%	10µM*	10	1%
CCC1(CC)NC(=O)N(CC(=O)OCC(=O)Nc2ccc(F)c(F)c2F)C1=O	10	-40%	-32%	-20	-6%
O=C(NCC(c1ccco1)N1CCOCC1)c1ccc(Cl)cc1 (configuration not stated)	.	46%	23%	.	.

Assay outcomes from PubChem BioAssay.
